Only some compounds are listed: those with a hit (about 2.4% of all), similar ones and a draw of the others.
Pol kappa inh: blocks human DNA polymerase kappa activity; Q9UBT6; purified Pol kappa, fluorescent DNA synthesis assay, 10 min; Potency, µM (titrated, usually from 107 µM), for the others: at the highest dose activity, negative = inhibition, actives largely listed as inhibitors; 400,000 compounds, 0.53% hits; AID 588579; also: % is scaled to controls: 0 for no effect and ±100 for the full control effect
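Fluorescent qHTS in 1536-well format: enzyme (10 nM) and compound sat 15 min at room temperature before 50 nM substrate (final) was added. Signal taken at 0 and 10 min; no-enzyme buffer wells were negative controls.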
POLB inh: blocks human DNA polymerase beta activity; P06746; Pol beta primer extension/strand displacement, fluorescence kinetic; Potency, µM (titrated, usually from 114 µM), inactives show at the top dose activity change, negative = inhibition, hits mostly inhibitors; 340,000 compounds, 1.3% hits; AID 485314; also: % is scaled to controls: 0 for no effect and ±100 for the full control effect
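Reaction started by 50 nM substrate onto compound-treated Pol beta (10 nM, 15 min preincubation, room temperature); plates read at 0 min and 10 min. Normalized concentration-effect data fitted by four-parameter Hill equation.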
FEN1 inhibitor: human FEN1 inhibition; Recombinant FEN1 flap cleavage, fluorescence, 15 min; Potency, µM (titrated, usually from 114 µM), for the others: at the highest dose activity change, negative = inhibition, actives largely listed as inhibitors; 390,000 compounds, 0.35% hits; AID 588795; P39748; also: % is scaled to controls: 0 for no effect and ±100 for the full control effect; nearly all actives have a fitted effect of over 65% in size
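FEN1 at 10 nM, compound pretreatment for 15 min (room temperature), 50 nM final substrate to initiate; endpoint reads at 0 and 15 min; DMSO-only plates used as vehicle background.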
Pol iota inh: blocks human DNA polymerase iota activity; AID 588590; Potency, µM (highest dose often 115 µM), for the others: at the highest dose activity, negative = inhibition, most hits filed as inhibitors; Pol iota fluorescent replication assay, 10 min; 390,000 compounds, 1% hits; Q9UNA4
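Pol iota at 10 nM preincubated 15 min with compounds at room temperature; reaction started with fluorescent substrate, 50 nM final. Fluorescence read kinetically at 0 and 10 min; buffer-only wells as negative control.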
POLH inh: DNA polymerase eta (human) inhibition | Q9Y253 | recombinant Pol eta, fluorescent DNA replication assay | Potency, µM (highest dose often 114 µM), without a hit: at the highest dose activity change, negative = inhibition, actives largely listed as inhibitors | 390,000 compounds, 1.2% hits; also: % is scaled to controls: 0 for no effect and ±100 for the full control effect
Target sequence (Q9Y253 whole entry, looked up): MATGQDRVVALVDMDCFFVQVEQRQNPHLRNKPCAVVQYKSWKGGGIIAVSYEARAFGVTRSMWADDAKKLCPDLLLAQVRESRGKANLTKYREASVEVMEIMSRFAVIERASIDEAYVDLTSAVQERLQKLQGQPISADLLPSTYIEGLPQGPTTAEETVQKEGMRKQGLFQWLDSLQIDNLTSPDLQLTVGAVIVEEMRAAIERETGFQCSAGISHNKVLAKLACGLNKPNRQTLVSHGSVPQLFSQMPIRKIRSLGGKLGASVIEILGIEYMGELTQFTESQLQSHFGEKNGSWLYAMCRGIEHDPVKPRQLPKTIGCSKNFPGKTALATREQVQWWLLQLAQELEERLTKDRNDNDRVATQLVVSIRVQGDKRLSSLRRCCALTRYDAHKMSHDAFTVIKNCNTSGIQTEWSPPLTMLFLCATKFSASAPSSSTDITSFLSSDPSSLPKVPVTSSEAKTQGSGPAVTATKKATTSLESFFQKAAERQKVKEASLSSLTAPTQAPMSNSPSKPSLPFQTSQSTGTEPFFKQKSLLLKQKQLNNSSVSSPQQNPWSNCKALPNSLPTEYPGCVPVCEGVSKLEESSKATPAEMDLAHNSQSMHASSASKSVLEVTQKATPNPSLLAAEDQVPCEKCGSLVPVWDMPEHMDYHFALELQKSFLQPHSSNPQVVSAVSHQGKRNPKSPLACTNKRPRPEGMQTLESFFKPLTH
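Pol eta (10 nM) was preincubated with compounds for 15 min at room temperature, after which fluorescent replication substrate (50 nM final) was added to start the reaction. Fluorescence was read kinetically at 0 and 10 min.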
WRN inhibitor: inhibitors of human WRN helicase | Q14191 | WRN helicase unwinding, fluorescent forked duplex, kinetic | Potency, µM (highest dose often 114 µM), for the others: top-dose activity change, negative = inhibition, usual class: inhibitors | 360,000 compounds, 0.46% hits | AID 651768; also: % is scaled to controls: 0 for no effect and ±100 for the full control effect; nearly all actives have a fitted effect of over 55% in size
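Primary qHTS, 1536-well format. 20 nM WRN + compound, 15 min RT; start with 100 nM forked fluorophore/quencher duplex, 2 mM ATP (final); kinetic read ex 525/em 598 nm.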
Active calls of the source: *; i = inactive; ? = inconclusive; / = no result shown; [ ] = dose if it differs, or a comment. Calls follow the shape of the dose curve; as a rule, active = well fitted curve in the direction sought with a large enough effect; inconclusive = small, poorly fitted or top-dose-only effect, or another doubt; inactive = no such curve, though single readings can be large; an effect the other way counts as inactive or inconclusive. Potency is read from the fitted curve at half-maximal effect.

SMILES	Pol kappa inh	POLB inh	FEN1 inhibitor	Pol iota inh	POLH inh	WRN inhibitor
Cc1ccc(/C=C2\C(=O)NC(=O)N(CCc3ccc(F)cc3)C2=O)o1	-31%	-11%	?	?	-14%	-36%
Cc1cccc(N2C(=O)NC(=O)/C(=C\C=C\c3ccco3)C2=O)c1	-94%	?	?	13µM*	?	-34%
COCCCn1c(N)c(C(=O)OCCOC)c2nc3ccccc3nc21	-6%	1%	-1%	36%	-4%	-7%
COc1ccc(Nc2c(-c3cc(Br)ccc3O)nc3ncccn23)cc1OC	3%	2%	-29%	-6%	?	/
CCCCCCC(C)(C)c1cc(OC)c2c(c1)OC(C)(C)[C@@H]1CC=C(C)C[C@@H]21	-5%[60.1 µM]	/	/	/	/	/
CC[C@@]1(O)C(=O)OCc2c1cc1n(c2=O)Cc2cc3c(O)cccc3nc2-1	30µM*	/	/	/	/	/
CCOc1cccc(OCC)c2c(C)[n+](CC3CCCO3)c(C)c1-2 (stereo not given)	25µM*	22µM*	?	?	45µM*	-35%
O=C1NC(=O)[C@]2(Cc3ccccc3N3CCN(c4ccccc4)CC32)C(=O)N1Cc1ccccc1 (stereo not given in full)	-12%	-17%	-13%	?	20µM*	-30%
c1ccc2sc(C3(NCC4CC4)CCCCC3)cc2c1	4%[19.4 µM]	/	/	/	/	/
C[C@]12CC[C@@H]3c4ccc(OC(=O)N(CCCl)CCCl)cc4CC[C@H]3[C@@H]1CC[C@@H]2O	8.9µM*	/	/	/	/	/
COc1ccc2[nH]c3c(c2c1)CCN=C3C	-16%	/	50µM*	-14%	-8%	4%[11.6 µM]
CCc1ccc(N2C(=O)NC(=O)/C(=C/c3cccn3CCOc3ccc(C)cc3)C2=O)cc1	-15%	35%	1%	?	?	-2%
C/C(O)=C(/C#N)C(=O)Nc1cc(Br)ccc1Br	-5%[19.4 µM]	/	/	/	/	/
Cc1cc(/C=C2\C(=O)NC(=O)N(c3ccc(Br)cc3)C2=O)c(C)n1C	-16%	-24%	-7%	?	-15%	2%
CN(Cc1cccc(-c2ccncc2)c1)C(=O)Oc1ccccc1Cc1ccccc1	/	/	/	/	/	-8%
CNc1ccc2oc(C[C@@H]3OC4(CC[C@@H]3C)O[C@H]([C@@H](C)C(=O)c3ccc[nH]3)[C@H](C)C[C@H]4C)nc2c1C(=O)O (stereo not given in full)	-3%[19.4 µM]	/	/	/	/	/
O=C1NC(=O)C(=Cc2ccc(-c3ccc(F)cc3O)o2)C(=O)N1	-9%	-2%	18µM*	?	71µM*	-6%[11.6 µM]
CC(C)=CCCC1(C)C=Cc2c(O)c3c(c(CC=C(C)C)c2O1)OC12C(=CC4CC1C(C)(C)OC2(C/C=C(/C)C(=O)O)C4=O)C3=O (stereo not given)	22µM*	/	/	/	/	/
CC1=C2C(=O)C3C(CC=C4C[C@@H](O)CC[C@@]43C)[C@@H]2CC[C@]12O[C@@H]1C[C@H](C)CN[C@H]1C2C (stereo not given in full)	11%[60.1 µM]	/	/	/	/	/
COc1ccc(CCn2c(NN=C3CCCCC3)nc3c2c(=O)[nH]c(=O)n3C)cc1	-18%	-23%	7%	18µM*	?	-5%
CN(C)C1C(=O)C(C(N)=O)C(=O)C2(O)C(=O)C3C(=O)c4c(O)cccc4C(C)(O)C3C(O)C12 (stereo not given)	2.8µM*	/	/	/	/	/
CC(C)CN(CC(C)C)c1ccc(C=C2C(=O)NC(=S)NC2=O)cc1[N+](=O)[O-]	?	50µM*	-5%	18µM*	25µM*	56µM*
O=c1c(O)c(-c2ccc(O)c(O)c2)oc2c(O)c(O)cc(O)c12	1.1µM*	/	/	/	/	/
CCNC(=O)O/N=C(\C)c1sc(-c2ccc(Cl)cc2)nc1C	-13%	-5%	4%	?	-18%	-5%
CCOc1cc(C=C2C(=O)NC(=S)NC2=O)ccc1O	-14%	/	-15%	?	-14%	50µM*
SMILES	Pol kappa inh	POLB inh	FEN1 inhibitor	Pol iota inh	POLH inh	WRN inhibitor
CN1/C(=C\C=C2C(=O)NC(=O)NC2=O)C(C)(C)c2ccccc21	5%	11%	9%	19%	1%	-9%
O=C(Nc1cccc(C(=O)Nc2cc(C(=O)Nc3ccc([S+](=O)([O-])[O-])c4cc([S+](=O)([O-])[O-])cc(SOOO)c34)ccc2F)c1)Nc1cccc(C(=O)Nc2cc(C(=O)Nc3ccc([S+](=O)([O-])[O-])c4cc([S+](=O)([O-])[O-])cc([S+](=O)([O-])[O-])c34)ccc2F)c1	0.06µM*	/	/	/	/	/
Cc1cccc2c1=NC(=O)/C(=C/c1c(O)[nH]c(=O)[nH]c1=O)C=2	2%	0%	-11%	-7%	-13%	50µM*
CC(C)[C@H]1C(=O)N2CCC[C@H]2[C@]2(O)O[C@](NC(=O)[C@@H]3C=C4c5cccc6[nH]cc(c56)C[C@H]4N(C)C3)(C(C)C)C(=O)N12	-35%	-3%	-10%	22µM*	-12%	-6%
CC1CC[C@@]2(OC1)O[C@@H]1[C@@H](O)[C@H]3C4CC[C@H]5C[C@@H](O[C@@H]6O[C@H](CO)[C@H](O[C@@H]7O[C@H](CO)[C@@H](O)[C@H](O[C@@H]8OC[C@@H](O)[C@H](O)[C@H]8O)[C@H]7O[C@@H]7O[C@H](CO)[C@@H](O)[C@H](O[C@@H]8O[C@H](CO)[C@@H](O)[C@H](O)[C@H]8O)[C@H]7O)[C@H](O)[C@H]6O)[C@H](O)C[C@]5(C)C4CC[C@]3(C)[C@H]1[C@@H]2C (stereo not given in full)	-7%[19.4 µM]	/	/	/	/	/
O=C1NC(=O)N(c2ccccc2)C(=O)/C1=C\c1ccccc1[N+](=O)[O-]	-15%	0%	3%	?	-6%	?
O=[N+]([O-])/C=C/c1c(Cl)cccc1Cl	-13%	/	-5%	2%	-1%	32µM*
O=C=NCCCCN=C=O	-1%[60.1 µM]	/	/	/	/	/
C#CCN1CC(=O)N(COC(=O)[C@@H]2[C@@H](C=C(C)C)C2(C)C)C1=O	0%[60.1 µM]	/	/	/	/	/
Cc1ccc(NC(=O)C2CCN(C(=O)c3cnn(-c4ccccc4)c3-n3cccc3)CC2)cc1Cl	-22%	?	-22%	7%	-16%	/
COc1ccc(C(=O)Nc2ccccc2C(=O)NC(C(=O)NCc2ccco2)C(C)C)cc1 (stereo not given)	-5%	8%	10%	-17%	8.9µM*	-8%
CCN1/C(=C\C=C\C2=[N+](CC)c3ccccc3C2(C)C)C(C)(C)c2ccccc21	18µM*	25µM*	45µM*	/	i	45µM*
O=C(O)CSCC(=O)N(Cc1ccccc1)c1nc(-c2ccccc2)c(-c2ccccc2)s1	?	50µM*	?	50µM*	?	-30%
C=C1C(O)C2OC3(CCC(/C=C/C(C)C4CC(C)=CC5(OC(CC(C)(O)C(=O)O)CCC5O)O4)O3)CCC2OC1C(O)CC(C)C1OC2(CCCCO2)CCC1C (stereo not given)	-10%[2.39 µM]	/	/	/	/	/

Screening data deposited in PubChem BioAssay by National Center for Advancing Translational Sciences (NCATS).
